Source: PubChem BioAssay (National Center for Advancing Translational Sciences (NCATS))
In the library only some 3.8% were active in any assay of this set; here they are far more common.
A549 viability: Nrf2 qHTS screen for inhibitors: counterscreen for cytotoxicity | A549 ARE-Fluc cells, CellTiter-Fluor viability, 18-24 h | Potency, µM (doses to about 46 µM), for inactives: at the highest dose activity change, negative = cytotoxicity, most hits filed as inhibitors | 0.16% of 390,000 active | AID 504648, 2011; note: % is set by controls: 0 for no effect and ±100 for the full control effect
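A549 ARE_Fluc cells in 5% FBS OPTI-MEM were exposed to compounds in concentration-response for 18-24 h at 37 deg C. Viability was read by CellTiter-Fluor fluorescence (Ex 405/Em 525) after 30 min, before the luciferase read.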
ATXN viability: Viability Counterscreen for Primary qHTS for Inhibitors of ATXN expression. 0.49% of 400,000 active. S2 cells (HEK-293 line with an ATXN2-luciferase reporter) viability, CellTiter-Fluor protease fluorescence, 24 h. Potency, µM (highest dose often 56.7 µM), most hits filed as cytotoxic; note: nearly all actives have a fitted effect of over 40% in size
Nrf2 block: Nrf2 qHTS screen for inhibitors. A549 ARE-Fluc reporter, luciferase luminescence, 18-24 h. Potency, µM (titrated, usually from 46 µM), for inactives: at the top dose activity change, negative = inhibition, usual class: inhibitors. 2.1% of 360,000 active. AID 504444, 2011; note: % is set by controls: 0 for no effect and ±100 for the full control effect; nearly all actives have a fitted effect of over 60% in size
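Nrf2 activity is the BugLite luminescence, read 15 min after reagent at room temperature, following CellTiter-Fluor cytotoxicity readout (30 min, 37C). Compound titrations were applied for 18-24 h to 5000 A549 ARE_Fluc cells/well in 5% FBS OPTI-MEM.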
ATXN2 expr inh: Primary qHTS for Inhibitors of ATXN expression; 0.72% of 360,000 active; Potency, µM (doses to about 57 µM), inactives show at the top dose activity change, negative = inhibition, most hits filed as inhibitors; HEK-293 ATXN2-luciferase reporter, luminescence, 24 h; note: % is set by controls: 0 for no effect and ±100 for the full control effect; nearly all actives have a fitted effect of over 55% in size
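qHTS (up to 57 uM final) was run with 24 h compound exposure of reporter cells at 37 °C. Each well was multiplexed: SteadyGlo luminescence measured ATXN2-luciferase expression after a fluorogenic Gly-Phe-AFC viability readout (25 uM final).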
HepG2 tox: qHTS for Inhibitors of TGF-b: Cytotox Counterscreen | Potency, µM (top dose mostly 46.1 µM), inactives show at the highest dose activity change, negative = cytotoxicity, actives largely listed as cytotoxic | 0.76% of 410,000 active | HepG2 CAGA-GFP viability, ATP luminescence, 18 h
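CellTiter-Glo luminescence gave cytotoxicity after 18 hours at 37 degrees C. The cells were HepG2 CAGA-GFP in 1% FBS DMEM, stimulated with 500 pg/mL TGF-beta after compound addition. %Activity was normalised to no-cell wells (complete cell-killing) and DMSO (no toxicity), and curves were fitted and classified.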
TGFb inhibitor: qHTS for Inhibitors of TGF-b. Potency, µM (doses to about 46.1 µM), for the others: at the highest dose activity, negative = inhibition, most hits filed as inhibitors. HepG2 CAGA-GFP TGF-b/SMAD3 reporter, GFP fluorescence, 18 h; TGF-beta stimulated, 500 pg/mL final. 1.2% of 410,000 active; note: % is set by controls: 0 for no effect and ±100 for the full control effect; nearly all actives have a fitted effect of over 65% in size
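HEPG2 CAGA-GFP, 1000 cells/well; 2 h settle, 37 C; cpd via pin tool; TGF-b 500 pg/mL final; 18 h, 37 C; GFP imaging ex488/em500-530; %Activity normalised to -TGF-b and +DMSO controls; CRC fit, curve class.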
* marks the source's active call; other numbers are inactive results; i = inactive; ? = inconclusive; / = no result given; ! = not active in a repeat; [ ] = dose if it differs, or a comment. Calls come from the whole dose curve; as a rule, active = well fitted curve in the direction sought with a large enough effect; inconclusive = small, poorly fitted or top-dose-only effect, or another doubt; inactive = no such curve, though single readings can be large; an effect the other way counts as inactive or inconclusive. Potency is the fitted concentration of half-maximal effect.

SMILES	A549 viability	ATXN viability	Nrf2 block	ATXN2 expr inh	HepG2 tox	TGFb inhibitor
Nc1nc(CSC(=S)N2CCN(c3ccccc3)CC2)nc(Nc2ccccc2)n1	-7%	i	16µM*	-12%	14%	?
COc1ccc(C(=O)/C(=C\c2ccco2)N2C=CC=CC2=C(C#N)C#N)cc1	18µM*	/	?	14µM*	-50%	3.5µM*
O=C(NNC(=O)c1ccco1)c1ccc(NS(=O)(=O)c2cccs2)cc1	0%	i	-4%	-13%	6%	3%
Cc1c(C(=O)NC(C)(C)C)sc2ncnc(NCCN(C)C)c12	/	i	/	/	/	/
CC(C)(C)c1cc[n+](C2=C([O-])c3ccccc3C(=O)/C2=N\S(=O)(=O)c2ccccc2)cc1	-4%	?	11%	?	i	14µM*
NC(=O)c1sc(=S)n(-c2ccc(Br)cc2)c1N	5%	i	2%	-14%	-25%	11µM*
CC(C)(C)c1ccc(C(=O)Nc2ccc(NC(=O)c3ccco3)cc2)cc1	?	i	9.2µM*	?	-40%	?
CCOc1ccccc1NC(=O)Cn1c(=O)n(Cc2ccccc2)c(=O)c2c(C)c(C)sc21	2%	i	-12%	-9%	-40%	1%
CSc1nsc(SCC(=O)N2CCCCC2)n1	-2%	i	?	27%	4%	-29%
C=CCN1C(=O)C2(OCCCO2)c2cc(C)ccc21	7%	i	2%	7%	2%	13%
CCc1ccc(NC(=O)CSc2nc3n[nH]c(C)c3c(=N)n2-c2ccc(C)cc2)cc1	-14%	/	/	/	-50%	0%
Cc1ccc(S(=O)(=O)N2CCN(c3ccnc(-c4cccs4)n3)CC2)cc1	-5%	/	15µM*	/	/	/
O=C(NCCN1CCCCC1)Nc1ccc(F)c(Cl)c1	7%	i	-6%	-5%	-1%	1%
CN1CC(c2ccccc2Cl)C2(COc3ccccc3C2=O)C12C(=O)Nc1ccccc12 (stereo unspecified)	-26%	?	21µM*	-15%	5%	?
COc1ccc(CCN(C)C(=O)COc2ccc(C(=O)c3ccccc3)cc2)cc1OC	-11%	i	-24%	-3%	-8%	-9%
Cc1ccc(-c2nc3c(C)cccn3c2Nc2ccccc2C)s1	3%	?	?	1%	-44%	?
COc1cc2cc[n+](Cc3ccc([N+](=O)[O-])cc3)cc2cc1OC	4%	i	-32%	-12%	-2%	-7%
C=CC[C@H](CC(=O)N(CCO)Cc1ccccc1)C(=O)N[C@H](COC(=O)[C@@H](CC=C)Cc1ccc(F)cc1)C(C)(C)C	-6%	/	?	?	0%	?
O=C(c1ccc(=O)[nH]n1)N1CCN(S(=O)(=O)c2ccc(C(F)(F)F)cc2)CC1	1%	i	7%	/	0%	12%
CC(=NNC(=S)Nc1cccc(C)c1)c1ccccn1	-25%	?	?	-57%	-2%	?
Cc1ccc(-n2ncc(Br)c(Br)c2=O)cc1	-4%	21µM*	11%	?	-110%	3.2µM*
Nc1nnc(SCC(=O)Nc2cccc(S(=O)(=O)N3CCOCC3)c2)s1	-2%	?	-3%	-3%	-20%	?
Cn1c(=O)c2sccc2n2c(CCCC(=O)Nc3ccc(Oc4ccccc4)cc3)nnc12	8%	/	?	/	-38%	13µM*
Cc1ccc(-c2csc3ncnc(N4CCN(Cc5ccccc5)CC4)c23)cc1	-9%	i	23µM*	/	-9%	0%
COc1ccc(-c2cc(C(=O)Nc3ccccc3N3CCOCC3)c3ccccc3n2)cc1OC	-17%	?	15µM*	?	-8%	-25%
SMILES	A549 viability	ATXN viability	Nrf2 block	ATXN2 expr inh	HepG2 tox	TGFb inhibitor
CCc1noc(C)c1C(=O)Nc1nc(-c2cccs2)cs1	-1%	i	?	32%	1%	-3%
COC(=O)[C@]12CCCCC=C1N(Cc1cccc3ccccc13)C(=O)[C@H](CC(=O)NCCCN1CCCC1=O)C2	/	i	/	0%	/	/
CC(C)c1ccc(NC(=O)c2cc(S(=O)(=O)NCc3ccccc3Cl)ccc2F)cc1	-25%	/	/	?	-82%	?
Cc1[nH]nc2nc(SCC(=O)NC3CCCCC3)n(-c3ccc(Br)cc3)c(=N)c12	?	20µM*	18µM*	13µM*	6%	-24%
CCc1cccc(C)c1NC(=O)CSc1nnc(CC)n2c1cc1occc12	-2%	/	?	/	-25%	7.9µM*
O=C(C1=C[C@@H](c2ccc3c(c2)OCO3)C[C@@H](OCCCCO)O1)N1CCN(Cc2ccc3c(c2)OCO3)CC1	0%	i	-40%	-10%	-15%	1%
CCc1nc2ccc(C(=O)NCCc3ccc(OC)c(OC)c3)cc2nc1CC	1%	i	-13%	-11%	-5%	1%
Cc1ccc2c(c1C)-c1c(ccc(C)c1C)C(=O)C2=O	?	?	?	?	4µM*	2.5µM*
COCCCNc1ncnc2c1c(-c1ccccc1)cn2-c1ccc(C)c(Cl)c1	-2%	/	/	/	0%	4%
O=C(COc1ccc([N+](=O)[O-])cc1)Nc1ccc2c(c1)CCC2	-6%	i	-19%	11%	0%	-1%
COC(=O)c1ccc(S(=O)(=O)N2CCCN(Cc3ccc(F)cc3)CC2)n1C	1%	i	13µM*	-17%	10%	?
O=C1/C(=C/c2ccccc2O)SC(=S)N1Cc1cccnc1	-10%	16µM*	7%	28µM*	-2%	?
c1ccc(-c2cn3nc(-c4ccccc4)cnc3n2)cc1	16%	i	?	58%	-2%	7%
COc1ccc(/C=C/C(=O)Nc2ccc3nc4c(c(Nc5ccccc5OC)c3c2)CCCC4)cc1	?	/	10%[9.27 µM]	/	-84%	7.1µM*
Cc1ccc(C(=O)N(Cc2nnc(-c3ccccc3Cl)o2)C2CC2)o1	/	i	/	/	10µM*	-3%
FC(F)Sc1ccc(N=C2NN=C(c3ccc4c(c3)OCCO4)CS2)cc1	16µM*	/	16µM*	/	-25%	?
COc1ccc(C(=O)Nc2nnc(-c3ccco3)s2)cc1	-4%	?	?	7.9µM*	7%	1%
CCOC(=O)c1ccc(NC(=O)C2CCCN(S(=O)(=O)c3ccc(F)cc3)C2)cc1 (stereo unspecified)	0%	?	/	32µM*	-2%	-10%
